CYP2C9 act: activators of human CYP2C9; actives 1.4% (n = 96,000); P11712; recombinant CYP2C9, luciferin-H conversion, luminescence; stronger effect = higher value; factor 1 = untreated enzyme, 0 = blocked; activation factor at 5 µM;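 active means activation factor of 2 or more for CYP2C9 at a 5 µM dose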;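 further: 0 = sulfaphenazole-blocked wells and 1 = vehicle-only wells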
CYP2C9 inh: inhibitors of human CYP2C9; actives 20% (n = 96,000); P11712; CYP2C9 Supersomes, luciferin-H conversion, luminescence; AID 777; inhibition, % at 5 µM;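 active means blocking of liver enzyme CYP2C9 beyond about 50% at 5 µM, limit read from the data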
Cav32 inh: human Cav3.2 channel inhibition, primary screen | Cav3.2-expressing cells, Fluo-4 calcium fluorescence FDSS; stronger effect = lower value | B-score at 10 µM | actives 4% (n = 100,000) | AID 449739 | O95180;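 active means single-dose well whose peak fluorescence ratio is a statistical outlier from its plate by either plate-standardised score or position-corrected B-score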
Target sequence (O95180 whole entry, looked up): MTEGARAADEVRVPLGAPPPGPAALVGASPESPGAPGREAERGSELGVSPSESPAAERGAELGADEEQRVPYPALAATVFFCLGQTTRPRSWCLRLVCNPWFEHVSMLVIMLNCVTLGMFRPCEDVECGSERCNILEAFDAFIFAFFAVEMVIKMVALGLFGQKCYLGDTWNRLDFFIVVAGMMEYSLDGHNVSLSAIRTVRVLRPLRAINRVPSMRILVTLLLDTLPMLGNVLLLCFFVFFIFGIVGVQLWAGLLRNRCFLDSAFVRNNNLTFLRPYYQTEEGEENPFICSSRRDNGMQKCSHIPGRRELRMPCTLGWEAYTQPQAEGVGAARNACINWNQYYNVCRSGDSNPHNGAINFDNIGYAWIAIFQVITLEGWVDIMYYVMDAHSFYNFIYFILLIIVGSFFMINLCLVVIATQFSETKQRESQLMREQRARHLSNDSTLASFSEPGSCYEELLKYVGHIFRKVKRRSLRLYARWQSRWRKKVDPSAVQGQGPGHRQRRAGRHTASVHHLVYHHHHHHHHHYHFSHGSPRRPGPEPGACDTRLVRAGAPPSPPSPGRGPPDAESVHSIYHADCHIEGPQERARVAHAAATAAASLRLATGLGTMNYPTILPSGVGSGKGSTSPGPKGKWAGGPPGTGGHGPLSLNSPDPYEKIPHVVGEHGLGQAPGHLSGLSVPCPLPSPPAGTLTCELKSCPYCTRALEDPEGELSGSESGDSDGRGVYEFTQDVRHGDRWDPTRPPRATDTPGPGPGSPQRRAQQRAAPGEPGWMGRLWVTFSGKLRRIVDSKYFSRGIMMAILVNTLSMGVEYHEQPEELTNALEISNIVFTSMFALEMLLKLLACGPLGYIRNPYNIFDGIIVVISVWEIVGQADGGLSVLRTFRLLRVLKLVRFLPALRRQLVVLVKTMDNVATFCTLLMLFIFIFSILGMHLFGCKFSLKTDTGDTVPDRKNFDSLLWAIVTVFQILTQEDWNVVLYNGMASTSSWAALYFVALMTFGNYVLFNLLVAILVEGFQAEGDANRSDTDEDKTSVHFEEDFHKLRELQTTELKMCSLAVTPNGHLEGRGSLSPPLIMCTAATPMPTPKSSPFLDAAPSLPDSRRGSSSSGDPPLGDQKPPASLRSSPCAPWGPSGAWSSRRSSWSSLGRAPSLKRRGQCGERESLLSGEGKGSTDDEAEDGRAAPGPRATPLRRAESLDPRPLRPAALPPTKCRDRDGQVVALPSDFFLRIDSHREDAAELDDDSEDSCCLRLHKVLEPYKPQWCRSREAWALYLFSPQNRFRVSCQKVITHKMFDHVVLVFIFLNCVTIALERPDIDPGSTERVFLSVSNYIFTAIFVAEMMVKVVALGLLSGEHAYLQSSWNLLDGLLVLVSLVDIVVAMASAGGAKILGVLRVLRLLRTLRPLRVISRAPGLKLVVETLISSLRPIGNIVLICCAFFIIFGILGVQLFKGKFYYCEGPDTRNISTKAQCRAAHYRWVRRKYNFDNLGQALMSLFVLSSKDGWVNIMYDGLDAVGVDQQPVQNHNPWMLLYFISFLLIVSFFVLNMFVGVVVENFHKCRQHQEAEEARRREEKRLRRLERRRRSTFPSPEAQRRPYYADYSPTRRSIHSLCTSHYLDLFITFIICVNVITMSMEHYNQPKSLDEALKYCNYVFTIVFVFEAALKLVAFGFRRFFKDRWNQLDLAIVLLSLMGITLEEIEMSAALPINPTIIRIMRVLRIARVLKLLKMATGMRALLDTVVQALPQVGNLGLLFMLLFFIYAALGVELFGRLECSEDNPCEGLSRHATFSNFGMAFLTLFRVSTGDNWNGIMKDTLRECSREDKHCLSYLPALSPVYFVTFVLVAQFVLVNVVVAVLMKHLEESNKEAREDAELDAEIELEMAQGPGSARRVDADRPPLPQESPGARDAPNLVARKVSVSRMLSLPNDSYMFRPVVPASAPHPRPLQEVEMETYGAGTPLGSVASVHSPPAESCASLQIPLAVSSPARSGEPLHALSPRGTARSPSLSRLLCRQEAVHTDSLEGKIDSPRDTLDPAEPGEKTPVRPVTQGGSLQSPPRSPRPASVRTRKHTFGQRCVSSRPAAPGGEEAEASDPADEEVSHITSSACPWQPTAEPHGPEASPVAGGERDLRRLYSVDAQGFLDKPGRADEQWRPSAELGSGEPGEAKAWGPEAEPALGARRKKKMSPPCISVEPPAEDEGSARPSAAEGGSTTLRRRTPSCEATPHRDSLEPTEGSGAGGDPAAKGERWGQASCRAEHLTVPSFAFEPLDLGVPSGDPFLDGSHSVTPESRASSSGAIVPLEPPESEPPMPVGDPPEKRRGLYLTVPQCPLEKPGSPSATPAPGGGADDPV
CYP2C19 activ: increases human CYP2C19 enzyme activity | P33261 | recombinant CYP2C19, luciferin-H EGE luminescence; stronger effect = higher value; 0 = fully inhibited enzyme, 1 = untreated enzyme | activation factor at 5 µM | 96,000 tested, under 10 active | AID 1025;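 active means activation factor of at least 2 at 5 µM in the primary screen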;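 further: 0 = wells with 2.5 mM tranylcypromine and 1 = vehicle-only wells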
CYP2C19 inhib: inhibitors of human CYP2C19; inhibition, % at 5 µM; CYP2C19 Supersomes, luciferin-H EGE luminescence, 30 min; P33261; actives 21% (n = 96,000);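 active means CYP2C19 inhibition above a set limit at 5 µM in the primary screen, cut at about 50% in these data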;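 further: plate controls were negative control wells for no effect and 2.5 mM tranylcypromine positive control for full effect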
The depositor's hits bear a star; . = not tested or not shown. Compounds with a hit are over-represented: about 27% of the library has one in this group of screens.

SMILES	CYP2C9 act	CYP2C9 inh	Cav32 inh	CYP2C19 activ	CYP2C19 inhib
Cc1ccc(NC(=O)c2cc([N+](=O)[O-])ccc2NCc2cccnc2)cc1	0.1	91*	-0.37	0.2	83*
CC(C)(C)OC(=O)N1CCC2(CC1)Oc1ccc(F)cc1C(=O)C21CC(c2ccccc2)=NO1 (stereo not drawn)	.	.	-1.3	.	.
C=CCn1c(SCC(=O)c2cc(C)n(C(C)COC)c2C)nc2sc(C)c(C)c2c1=O (stereo not drawn)	0.1	91*	-2.9	0.1	89*
COc1ccc(C(=O)Nn2c(C)nnc2-n2nc(C)cc2C)cc1OC	.	.	-1.4	.	.
COc1cccc(/C=N/n2nnc3c(cnn3-c3ccccc3)c2=O)c1	0.9	8	.	0.9	10
COc1cc(CC(=O)Nc2ncc(C)s2)cc(OC)c1OC	0.5	54*	-2.1	0.3	73*
O=C(c1ccc(S(=O)(=O)Nc2ccccc2)cc1)N1CCOCC1	0.9	8	-0.061	0.8	19
CCc1ccc(NC(=O)CSc2nnc(Cc3cccn3C)n2-c2ccc(OC)cc2)cc1	0.1	85*	-5.4*	0.5	52*
CN=C1SC(CC(=O)Nc2sc(C)c(C)c2C(=O)OC)C(=O)N1C (stereo not drawn)	0.4	58*	-2.4	0.5	48
COc1ccc(OC)c(S(=O)(=O)N2CCC(C(=O)NC(C)c3ccccc3)CC2)c1 (stereo not drawn)	2.9*	-192	0.094	0.6	39
C=CCn1c(SCC(=O)N(C)C2CCS(=O)(=O)C2)nnc1-c1ccncc1 (stereo not drawn)	1.1	-11	.	1	-5
CCCOc1cccc(OCCSc2nc(C)cc(=O)[nH]2)c1	0.5	51*	0.94	0.5	46
Cc1cccc(C)c1OCC(=O)OCC(=O)c1ccc2c(c1)NC(=O)CO2	0.7	32	-0.041	0.9	7
CCCCNC(=O)NS(=O)(=O)c1ccc(C(=O)OC(C)C)o1	0.3	69*	1.4	0.9	5
CCOC(=O)C1CCN(C(=O)CCCN2C(=O)c3ccccc3C2=O)CC1	0.5	50	.	0.8	20
N#Cc1nc(COc2ccccc2)oc1N1CCN(c2cccc(Cl)c2)CC1	0.2	80*	-2.4	0.6	38
CCCn1nc(-c2nnc(-c3ccc(C)c(C)c3)o2)c2ccccc2c1=O	0.8	19	0.43	1	-3
COc1ccc(C2CC(c3ccccc3C)n3nc(N)nc3N2)cc1 (stereo not drawn)	0.9	7	0.028	0.4	57*
CCN(CCCNC(=O)CC(C(=O)N1CCc2ccccc21)n1ccnc1)c1cccc(C)c1 (stereo not drawn)	0.8	18	-1.2	0.1	94*
CC(CCc1ccccc1)NCc1ccncc1 (stereo not drawn)	0.2	83*	-0.81	0	96*
Cc1cc(Br)ccc1NC(=O)CN1C(=O)C2C3CC(c4ccccc4)C(C3)C2C1=O (stereo not drawn)	0.3	68*	.	0.7	35
CCC(=O)c1cc(F)c(N2CCN(S(=O)(=O)c3ccccc3)CC2)cc1C	0.7	31	7.9e-05	1	-3
CCOC(=O)C1=C(O)C(Nc2nccs2)(C(F)(F)F)N=C1C (stereo not drawn)	1.1	-14	.	0.8	16
O=C(c1ccncc1)N1C2C=CC(C2)C1(C(F)(F)F)C(F)(F)F (stereo not drawn)	0.4	61*	-0.0036	0.8	23
CCC(C)(C)NC(=O)c1ccc(S(=O)(=O)N(C)c2ccccc2OC)cc1	0.4	65*	0.59	0.8	15
SMILES	CYP2C9 act	CYP2C9 inh	Cav32 inh	CYP2C19 activ	CYP2C19 inhib
O=C(CN1CCOCC1)Nc1cccc(C(=O)Nc2cccc(C(F)(F)F)c2)c1	0.5	52*	1	0.8	25
COc1ccc(NC(=O)c2noc3c2CCC3)cc1	0.7	27	-0.0019	0.4	62*
Fc1ccc(-c2cn3cc(C(F)(F)F)cc(Cl)c3n2)cc1	0.9	13	-2.3	0.6	37
COc1ccc(N2C(=O)CCC(C(=O)N3CCCCCC3)C2c2ccc(OC)c(OC)c2)cc1 (stereo not drawn)	1.1	-6	0.9	1.1	-6
Cc1ccc(S(=O)(=O)NCCc2ccncc2)cc1	0.5	51*	-0.035	0	97*
CCOC(=O)C1C(=O)N(C(=O)c2cncc(Br)c2)CC1c1ccccc1 (stereo not drawn)	0.9	9	0.046	0.2	84*
CCSc1oc(-c2ccccc2)nc1S(=O)(=O)c1ccccc1	1.8	-82	-2.6	1	4
Cc1ccc(OC(=O)C(C)c2cccc(C(=O)c3ccccc3)c2)cc1 (stereo not drawn)	0.9	9	-1.4	0.6	38
FC(F)(F)C1=CC(c2ccc(Br)cc2)=NCCN1	0.9	11	-0.15	0.9	10
O=c1[nH]c2cccc(Cl)c2n(CCNc2ncc(C(F)(F)F)cc2Cl)c1=O	0.6	36	.	0.4	61*
CN1CCN(CC(C)(C)NS(=O)(=O)c2ccc(Cl)cc2)CC1	1	1	1.3	0.1	95*
COc1ccccc1N(C(=O)c1snc(C(N)=O)c1N)C(C(=O)NC1CCCC1)c1ccco1 (stereo not drawn)	0.6	40	-3.1	0.4	62*
O=C(CCC(=O)NC1CCN(Cc2ccccc2)CC1)NCc1ccco1	1.1	-9	0.23	1	4
CCN=C1SC(CC(=O)NCCc2ccc(OC)cc2)C(=O)N1CC (stereo not drawn)	0.5	51*	0.54	0.5	48
CCOc1ccccc1NC(=O)N1CCCC1C(=O)Nc1ccc(NC(C)=O)cc1 (stereo not drawn)	0.8	21	0.1	0.9	7
Cc1ccc(N(CC(=O)Nc2ccc(F)c(Cl)c2)S(=O)(=O)c2c(C)noc2C)cc1	0.9	7	0.97	1	1
CCOC(=O)c1[nH]c2cc(OC)c(OC)cc2c1N	0.8	18	0.96	0.3	72*
Cc1cc(C)cc(NC(=O)N2CCCC2C(=O)Nc2ccc(-n3cnnn3)cc2)c1 (stereo not drawn)	1	4	0.67	0.2	83*
Cc1nc2nc(SCC(=O)N3CCOCC3)nn2c(C)c1Cc1c(F)cccc1Cl	0.5	53*	3.2	0.8	18
O=C(CSc1ncn(-c2ccccc2)n1)Nc1nccs1	0.8	21	0.53	0.4	56*
COc1cccc2sc(N(C)c3ccccc3)nc12	0.9	10	-2.6	0.2	78*
Cc1cccc(-n2ncc3c(N4CCC5(CC4)OCCO5)ncnc32)c1	.	.	0.69	.	.
Cc1noc(C)c1CSc1nnc(-c2ccccc2)n1Cc1ccco1	0.5	54*	0.016	0.5	50*
CCc1c(C)nc2ncnn2c1N1CCC(C(=O)N2CCN(c3ccccc3)CC2)CC1	1	3	.	0.8	19
Cc1nn(C)c(C(=O)Nc2ccc(Cn3cccn3)cc2)c1[N+](=O)[O-]	0.6	40	.	0.8	18
CC(C)C(=O)c1c(C(C)C)nn2ccccc12	.	.	0.22	.	.
O=C(O)C1CCN(C(=O)COc2ccc3c4c(c(=O)oc3c2)CCC4)CC1	1.1	-5	0.78	0.9	8

Assay outcomes: PubChem BioAssay, several laboratories
